These results are taken from ChEMBL document CHEMBL3988442, “University of Dundee, Small-Polar-MMV Screening Library” (2021).

Common to all, as to set-up: scale not given: direction of the effect not stated beside the values
Test [1] concerns the target Protein translocase subunit SecA (Escherichia coli (strain K12)) (UniProt P10408). As to the kind of experiment: Assay to Identify E. coli SecA ATPase Inhibitors. In kind it is functional. As to conditions: 30 µM.
Test [2] addresses T1, Ubiquitin-activating enzyme e1, putative (Leishmania donovani (strain BPK282A1)) (UniProt E9BSI1).
T1 sequence (whole entry): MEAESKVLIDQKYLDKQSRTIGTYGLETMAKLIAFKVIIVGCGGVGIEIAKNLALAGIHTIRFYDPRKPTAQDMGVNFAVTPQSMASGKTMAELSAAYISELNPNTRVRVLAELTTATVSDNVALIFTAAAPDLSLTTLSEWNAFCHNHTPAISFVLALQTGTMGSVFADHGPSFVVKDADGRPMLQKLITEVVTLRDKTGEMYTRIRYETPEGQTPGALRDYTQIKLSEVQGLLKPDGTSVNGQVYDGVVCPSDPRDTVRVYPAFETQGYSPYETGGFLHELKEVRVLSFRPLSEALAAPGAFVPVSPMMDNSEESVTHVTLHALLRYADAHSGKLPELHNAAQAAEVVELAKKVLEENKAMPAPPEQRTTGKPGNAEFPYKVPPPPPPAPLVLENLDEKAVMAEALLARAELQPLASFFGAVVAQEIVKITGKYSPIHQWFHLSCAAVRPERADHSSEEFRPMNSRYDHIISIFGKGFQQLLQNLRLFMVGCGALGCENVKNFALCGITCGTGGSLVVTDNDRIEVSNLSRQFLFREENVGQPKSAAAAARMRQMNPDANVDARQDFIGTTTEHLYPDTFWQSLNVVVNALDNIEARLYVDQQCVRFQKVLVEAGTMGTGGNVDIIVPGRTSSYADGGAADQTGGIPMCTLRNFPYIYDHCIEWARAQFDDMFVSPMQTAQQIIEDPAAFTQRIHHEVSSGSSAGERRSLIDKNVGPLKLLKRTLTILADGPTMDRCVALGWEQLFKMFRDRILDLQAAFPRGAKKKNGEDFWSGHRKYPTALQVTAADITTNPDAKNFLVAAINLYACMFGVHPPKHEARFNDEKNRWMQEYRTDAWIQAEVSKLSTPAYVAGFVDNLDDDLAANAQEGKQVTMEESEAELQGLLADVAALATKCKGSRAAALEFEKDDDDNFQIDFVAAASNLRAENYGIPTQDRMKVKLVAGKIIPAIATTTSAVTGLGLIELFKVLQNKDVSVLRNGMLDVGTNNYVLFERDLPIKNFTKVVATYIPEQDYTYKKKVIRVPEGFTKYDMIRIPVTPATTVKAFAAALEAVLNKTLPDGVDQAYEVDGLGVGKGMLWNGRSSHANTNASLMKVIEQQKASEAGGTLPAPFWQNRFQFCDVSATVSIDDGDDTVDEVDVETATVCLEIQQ
Kind of test: Leishmania donovani Ubiquitin Activating Enzyme (LdE1). Type of test: functional. The note with it: 30 µM.

In test [3] the target is T2, Aspartate--tRNA(Asp/Asn) ligase (Mycobacterium tuberculosis (strain ATCC 25618 / H37Rv)) (UniProt P9WFW3). Note: in the data most compounds retested in dose-response had high values.
T2 sequence (whole entry): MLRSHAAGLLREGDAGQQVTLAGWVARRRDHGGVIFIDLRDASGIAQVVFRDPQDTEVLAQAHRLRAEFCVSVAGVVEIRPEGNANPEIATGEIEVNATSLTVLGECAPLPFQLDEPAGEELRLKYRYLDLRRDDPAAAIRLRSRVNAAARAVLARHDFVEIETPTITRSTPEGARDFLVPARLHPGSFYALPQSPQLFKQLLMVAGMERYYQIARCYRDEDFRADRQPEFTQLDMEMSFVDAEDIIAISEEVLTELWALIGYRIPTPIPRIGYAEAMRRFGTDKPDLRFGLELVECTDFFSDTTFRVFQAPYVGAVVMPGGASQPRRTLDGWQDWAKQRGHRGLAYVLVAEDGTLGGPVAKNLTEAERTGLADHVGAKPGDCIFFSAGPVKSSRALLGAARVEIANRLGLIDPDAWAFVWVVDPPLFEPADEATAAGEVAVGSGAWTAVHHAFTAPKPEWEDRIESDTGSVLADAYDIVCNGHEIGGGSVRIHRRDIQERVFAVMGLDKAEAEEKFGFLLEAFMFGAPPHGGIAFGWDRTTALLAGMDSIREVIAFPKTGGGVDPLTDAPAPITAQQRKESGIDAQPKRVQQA
Kind of test: Assay for Asp RNA synthetase-1 from Mycobacterium tuberculosis. The note with it: 30 µM. In kind it is functional.

For test [4], the target named is AMP-activated protein kinase, AMPK (Homo sapiens) (UniProt P54646+O43741+P54619+Q9UGJ0+Q9Y478+Q13131+Q9UGI9). As to the kind of experiment: AMP-dependent Kinase enzyme assay. An in vitro enzyme assay that detects ADP turnover that is directly proportional to AMPK activity. This uses naive AMPK that is activated during the assay with MK-8722. The note with it: 30 µM. In kind it is functional.

The target in test [5] is Sialic acid-binding Ig-like lectin 9 (Homo sapiens) (UniProt Q9Y336). As to the kind of experiment: Hs-Siglec9 ALPHAscreen SOP 20170721. As to conditions: 10 µM. On the technique in general: Bead proximity is the source of the signal in Alpha formats.
A further test deals with Trypanosoma cruzi. As to the kind of experiment: Trypanosoma cruzi phosphomannomutase and mannose-1-phosphate guanylyltransferase assay. In kind it is functional. The note with it: 10 µM.
In test [6] the target is T3, Arginase-2, mitochondrial (Homo sapiens) (UniProt P78540).
T3 sequence (whole entry): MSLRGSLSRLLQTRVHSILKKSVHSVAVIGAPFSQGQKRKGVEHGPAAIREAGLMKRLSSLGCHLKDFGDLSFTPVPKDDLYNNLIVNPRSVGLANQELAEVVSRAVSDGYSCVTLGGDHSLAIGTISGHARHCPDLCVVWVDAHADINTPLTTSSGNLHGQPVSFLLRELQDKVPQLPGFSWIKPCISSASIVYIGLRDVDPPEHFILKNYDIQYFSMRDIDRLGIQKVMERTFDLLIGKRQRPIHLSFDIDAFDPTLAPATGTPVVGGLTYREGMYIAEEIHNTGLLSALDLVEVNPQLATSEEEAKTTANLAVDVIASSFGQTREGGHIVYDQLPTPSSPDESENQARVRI
Kind of test: in vitro enzyme assay to detect the production of urea directly proportional to the activity of Arginase II. Note: in the data most compounds retested in dose-response had high values. Type of test: functional. The note with it: 33.3 µM.

Test [7] deals with T4, Proteasome subunit beta (Trypanosoma cruzi) (UniProt O96673).
T4 sequence (whole entry): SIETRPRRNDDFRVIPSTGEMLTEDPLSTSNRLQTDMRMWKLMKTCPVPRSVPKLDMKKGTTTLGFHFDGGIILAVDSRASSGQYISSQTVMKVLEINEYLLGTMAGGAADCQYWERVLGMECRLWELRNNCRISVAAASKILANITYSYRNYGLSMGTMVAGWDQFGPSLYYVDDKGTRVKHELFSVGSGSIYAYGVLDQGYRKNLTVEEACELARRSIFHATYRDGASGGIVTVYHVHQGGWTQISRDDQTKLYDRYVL
Kind of test: Trypanosoma cruzi proteasome chymotrypsin-like activity (TcProtChymo) assay. Note: in the data most compounds retested in dose-response had high values. As to conditions: 9.37 µM. In kind it is functional.

For a further test, the species on record is Homo sapiens. Kind of test: To identify inhibition of the IFN signalling (Jak-Stat) pathway via expression of an eGFP reporter gene under the control of an IFN-stimulated response element (ISRE) containing MxA promoter. Type of test: functional. The note with it: 30 µM.
Test [8] deals with Shiga toxin 2 (Escherichia coli O157:H7) (UniProt P09385+P09386). Kind of test: E. coli 0.157:H7 Shiga Toxin SOP - stx2 screening assay. Type of test: functional. As to conditions: 30 µM.
For test [9], the target named is T5, Tyrosyl-tRNA synthetase, putative (Trypanosoma cruzi (strain CL Brener)) (UniProt Q4DSP6).
T5 sequence (whole entry): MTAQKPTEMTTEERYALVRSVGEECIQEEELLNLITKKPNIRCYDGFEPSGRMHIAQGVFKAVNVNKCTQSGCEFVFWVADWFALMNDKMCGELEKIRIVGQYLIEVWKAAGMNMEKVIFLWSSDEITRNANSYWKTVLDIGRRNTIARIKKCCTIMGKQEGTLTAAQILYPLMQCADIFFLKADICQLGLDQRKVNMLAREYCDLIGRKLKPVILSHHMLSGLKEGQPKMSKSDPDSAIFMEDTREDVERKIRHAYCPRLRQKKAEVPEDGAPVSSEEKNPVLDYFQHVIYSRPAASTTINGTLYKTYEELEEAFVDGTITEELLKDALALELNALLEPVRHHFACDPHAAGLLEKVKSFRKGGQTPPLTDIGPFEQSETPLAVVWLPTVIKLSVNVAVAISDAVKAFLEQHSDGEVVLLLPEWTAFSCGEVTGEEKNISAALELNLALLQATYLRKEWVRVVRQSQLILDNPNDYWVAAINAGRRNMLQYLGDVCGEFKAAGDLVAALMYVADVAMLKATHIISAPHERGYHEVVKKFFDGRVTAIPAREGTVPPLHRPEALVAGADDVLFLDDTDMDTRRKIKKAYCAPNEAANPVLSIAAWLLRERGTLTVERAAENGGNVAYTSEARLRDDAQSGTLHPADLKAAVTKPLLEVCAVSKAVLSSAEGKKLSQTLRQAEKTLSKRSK
As to the kind of experiment: Trypanosoma cruzi tyrosyl tRNA synthetase (TcYRS) _High Tyrosine SOP. Note: in the data most compounds retested in dose-response had high values. In kind it is functional. The note with it: 30 µM.

Test [10] has as its target T5, Tyrosyl-tRNA synthetase, putative (Trypanosoma cruzi (strain CL Brener)). Kind of test: Trypanosoma cruzi tyrosyl tRNA synthetase (TcYRS) SOP. In kind it is functional. The note with it: 30 µM.
Test [11] concerns the target Chromo domain-containing protein 1 (Saccharomyces cerevisiae (strain ATCC 204508 / S288c) (Baker's yeast)) (UniProt P32657). As to the kind of experiment: ScCHD-1 Enzyme Inhibition Assay. Note: in the data most compounds retested in dose-response had high values. Type of test: functional. As to conditions: 30 µM.

For some assays here: Results with a measured potency or affinity are listed apart.

Chain of Protein translocase subunit SecA (Escherichia coli (strain K12)) (P10408 whole entry): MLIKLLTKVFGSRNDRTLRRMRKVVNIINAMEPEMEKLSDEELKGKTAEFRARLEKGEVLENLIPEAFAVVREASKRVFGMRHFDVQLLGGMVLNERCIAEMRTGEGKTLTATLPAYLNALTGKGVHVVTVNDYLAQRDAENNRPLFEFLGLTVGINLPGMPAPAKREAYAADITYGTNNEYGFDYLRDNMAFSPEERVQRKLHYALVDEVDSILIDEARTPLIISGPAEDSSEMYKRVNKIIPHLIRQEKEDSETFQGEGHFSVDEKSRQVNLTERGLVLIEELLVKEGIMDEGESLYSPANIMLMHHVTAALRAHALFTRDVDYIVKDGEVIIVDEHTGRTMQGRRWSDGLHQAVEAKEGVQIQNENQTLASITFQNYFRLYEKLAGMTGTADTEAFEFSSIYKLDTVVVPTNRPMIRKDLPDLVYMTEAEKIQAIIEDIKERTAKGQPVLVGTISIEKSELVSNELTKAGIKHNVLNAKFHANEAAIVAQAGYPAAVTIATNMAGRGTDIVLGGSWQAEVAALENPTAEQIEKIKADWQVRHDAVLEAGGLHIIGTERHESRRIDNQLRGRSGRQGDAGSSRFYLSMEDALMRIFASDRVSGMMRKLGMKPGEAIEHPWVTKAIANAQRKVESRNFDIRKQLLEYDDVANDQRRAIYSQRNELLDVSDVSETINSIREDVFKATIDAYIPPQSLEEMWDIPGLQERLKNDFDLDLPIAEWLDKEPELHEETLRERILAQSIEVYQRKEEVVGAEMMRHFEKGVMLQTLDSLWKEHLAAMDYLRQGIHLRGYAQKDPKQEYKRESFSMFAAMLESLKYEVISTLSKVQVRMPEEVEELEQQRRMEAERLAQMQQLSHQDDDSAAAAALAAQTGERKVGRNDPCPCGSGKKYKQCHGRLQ
Chain of Chromo domain-containing protein 1 (Saccharomyces cerevisiae (strain ATCC 204508 / S288c) (Baker's yeast)) (P32657 whole entry, the tested form may be a part): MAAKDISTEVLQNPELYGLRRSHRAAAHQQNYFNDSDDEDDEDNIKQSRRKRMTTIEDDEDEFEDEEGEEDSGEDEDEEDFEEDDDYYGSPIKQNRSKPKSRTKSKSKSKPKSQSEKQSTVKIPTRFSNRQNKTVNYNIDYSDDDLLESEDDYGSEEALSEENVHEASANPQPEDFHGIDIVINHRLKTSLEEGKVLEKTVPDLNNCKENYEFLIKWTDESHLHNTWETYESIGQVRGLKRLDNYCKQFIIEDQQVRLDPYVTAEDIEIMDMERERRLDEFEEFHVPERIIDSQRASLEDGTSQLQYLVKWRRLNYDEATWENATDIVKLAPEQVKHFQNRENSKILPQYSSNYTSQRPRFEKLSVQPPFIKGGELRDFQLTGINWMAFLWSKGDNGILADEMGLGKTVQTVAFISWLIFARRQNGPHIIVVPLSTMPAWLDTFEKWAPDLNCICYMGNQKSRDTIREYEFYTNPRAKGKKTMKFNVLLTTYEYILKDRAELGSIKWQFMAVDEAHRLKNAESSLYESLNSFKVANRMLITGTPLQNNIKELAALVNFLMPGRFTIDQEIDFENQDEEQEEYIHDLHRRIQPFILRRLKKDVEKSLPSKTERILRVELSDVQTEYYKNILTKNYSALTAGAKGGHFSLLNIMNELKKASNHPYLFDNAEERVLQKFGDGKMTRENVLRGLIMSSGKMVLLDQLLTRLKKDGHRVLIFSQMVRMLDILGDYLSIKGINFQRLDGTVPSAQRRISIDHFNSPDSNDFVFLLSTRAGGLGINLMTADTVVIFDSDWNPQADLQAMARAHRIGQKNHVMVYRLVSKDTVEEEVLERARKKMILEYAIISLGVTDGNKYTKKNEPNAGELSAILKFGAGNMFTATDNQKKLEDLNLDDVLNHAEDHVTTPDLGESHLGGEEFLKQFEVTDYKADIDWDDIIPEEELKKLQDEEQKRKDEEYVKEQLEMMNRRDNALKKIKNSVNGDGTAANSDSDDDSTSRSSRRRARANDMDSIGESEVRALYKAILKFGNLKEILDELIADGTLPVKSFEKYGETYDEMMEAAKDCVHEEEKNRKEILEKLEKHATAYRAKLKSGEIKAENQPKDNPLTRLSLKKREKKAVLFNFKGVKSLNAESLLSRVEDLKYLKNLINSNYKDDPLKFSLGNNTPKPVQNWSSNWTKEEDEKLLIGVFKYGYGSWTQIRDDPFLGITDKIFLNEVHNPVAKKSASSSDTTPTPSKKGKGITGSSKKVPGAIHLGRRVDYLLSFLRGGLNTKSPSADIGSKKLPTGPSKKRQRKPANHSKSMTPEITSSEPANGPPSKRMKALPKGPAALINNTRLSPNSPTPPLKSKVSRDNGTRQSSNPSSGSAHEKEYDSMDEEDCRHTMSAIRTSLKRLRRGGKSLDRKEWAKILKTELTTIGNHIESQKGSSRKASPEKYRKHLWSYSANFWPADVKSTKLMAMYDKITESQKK
Chain of Sialic acid-binding Ig-like lectin 9 (Homo sapiens) (Q9Y336 whole entry): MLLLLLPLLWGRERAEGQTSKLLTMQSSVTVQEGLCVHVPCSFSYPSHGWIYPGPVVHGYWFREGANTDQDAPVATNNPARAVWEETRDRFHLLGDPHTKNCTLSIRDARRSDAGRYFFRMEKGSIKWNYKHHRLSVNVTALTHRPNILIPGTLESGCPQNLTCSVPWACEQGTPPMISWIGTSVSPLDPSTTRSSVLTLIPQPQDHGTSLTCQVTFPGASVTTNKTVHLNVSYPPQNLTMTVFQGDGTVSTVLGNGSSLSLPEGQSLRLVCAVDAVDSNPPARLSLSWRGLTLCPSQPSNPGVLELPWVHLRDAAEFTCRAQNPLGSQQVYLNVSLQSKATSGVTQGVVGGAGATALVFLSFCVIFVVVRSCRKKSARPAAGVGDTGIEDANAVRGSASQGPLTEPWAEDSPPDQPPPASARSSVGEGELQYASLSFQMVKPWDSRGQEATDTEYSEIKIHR

In the case of `Cc1cccc(CN2CC[C@@H]3[C@@H]2CCN3C(=O)c2ccno2)n1`, the Percent Effect in [1] was -0.832%; in [2] it was -2.7%; in test [3] it was 3.7%; in test [4], -8.15%; in test [5], -3.73%; with Trypanosoma cruzi it was 6.84%. Besides, the Percent Effect is -1.67% in [6]; 12.1% in [7]; -11.7% in the test listed under Homo sapiens; -15.7% in [8]; -13.9% in [9]; 1.22% in test [10]. Moreover, the Percent Effect in test [11] amounted to 94%.
Take `CC(Cc1c(F)cccc1F)NC(=O)Nc1cnn(CC(N)=O)c1` (stereo not given): the Percent Effect is -4.08% in test [1]; 21.5% in [2]; -0.509% in [3]; -1.23% in test [4]; -0.0747% in test [5]; 0.513% in the test on Trypanosoma cruzi. For the same compound, the Percent Effect in test [6] is -1.07%; in test [7], 19.7%; in the test listed under Homo sapiens, 15%; in test [8] it was -36.4%; in test [9] it was 3.12%; in test [10] it was 17.7%. Besides, in test [11], the Percent Effect was -23.1%.
In the case of `c1cc(COC[C@@H]2CCC[C@@]23CNCCO3)ccn1`, the Percent Effect in [1] was -6.97%; in [2] it was 8.11%; in test [3] it was 4.08%; in test [4] it was 91.3%; in test [5] it was -11.6%; with Trypanosoma cruzi, -6.94%. Besides, the Percent Effect is -3.5% in [6]; 10.7% in [7]; 2.47% in the test listed under Homo sapiens; -12.9% in test [8]; -3.24% in test [9]; 0% in test [10]. Further, the Percent Effect in [11] is -2.52%.
Take `COCCO[C@@H]1C[C@H]2CN(C(=O)c3ccc(C)nc3)CCN2C1`: the Percent Effect is 0.459% in [1]; 10.7% in test [2]; 6.84% in [3]; -2.91% in [4]; 3.06% in test [5]; -3.86% with Trypanosoma cruzi. Besides, the Percent Effect is -51.4% in test [6]; 8.89% in [7]; -12.5% in the test listed under Homo sapiens; -18.6% in test [8]; 4.17% in [9]; 15% in test [10]. For the same compound, the Percent Effect in [11] is -6.6%.
With `CN(C)C(=O)CN1C[C@@H]2CC[C@H](C1)N(C(=O)Cc1ccccc1Cl)C2`, the Percent Effect was -7.08% in [1]; -8.22% in test [2]; 1.5% in test [3]; 3.48% in [4]; -0.0171% in test [5]; -5.16% in the test with Trypanosoma cruzi. The Percent Effect is 0.798% in [6]; 9.16% in [7]; -4.89% in the test filed under Homo sapiens; -30.4% in test [8]; 0% in test [9]; -23.5% in test [10]. For the same compound, the Percent Effect in [11] is -1.84%.
